These results are taken from PubChem BioAssay (NCATS).

A short description of assay [1]: Primary qHTS for inhibitors of La Crosse Virus (LACV) - induced cell death in SH-SY5Y cells (AID 1508616).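 Further: top concentration of the series differs between compounds; higher means more rescue of cells from virus-induced death.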 Particulars: SH-SY5Y LACV cytopathicity rescue, ATP luminescence, 6 d; series mostly up to 9.63 µM. Put shortly: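 SH-SY5Y, 6000 cells/well; cpd via pin tool in DMSO; LACV 0.01 MOI; 6 d 37C 5% CO2; ATPLite, 5 min RT; luminescence normalized to ±virus DMSO controls.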
A general note: qHTS replaces the single test concentration by a dilution series.

The target of assay [2] is Calcium and integrin-binding protein 1 (Homo sapiens) (UniProt Q99828). The assay can be described thus: Primary qHTS for Identification of Calcium Integrin Binding Protein 1 (CIB1) Competitor (AID 1508620).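 Further: GST tagged CIB1 binding a fluorescein labelled alphaIIb integrin peptide tracer; top concentration of the series differs between compounds.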 Conditions: CIB1-GST / FITC-alphaIIb peptide fluorescence polarization; series mostly up to 114 µM. In outline:
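Fluorescence polarization competition: GST-tagged CIB1 (1 uM final) preincubated with compound 15 min at room temperature, then FITC-labelled alphaIIb peptide (100 nM final) added. After 15 min at room temperature, polarization read at Ex 480/Em 540.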

Assay [3] in a line: Primary qHTS for small molecule stabilizers of the endoplasmic reticulum resident proteome: Secreted ER Calcium Modulated Protein (SERCaMP) assay (AID 1508630). Particulars: SH-SY5Y GLuc-SERCaMP (Gaussia luciferase released on ER calcium loss) secretion, thapsigargin, luminescence; series mostly up to 38.4 µM. Put shortly:
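The SH-SY5Y reporter protocol was run at 3 concentrations up to 38.3 uM (primary) or 11 concentrations (follow-up): 16 h compound, 100 nM thapsigargin for 4 h, then extracellular luciferase luminescence.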

Assay [4] in a line: Confirmatory qHTS for small molecule stabilizers of the endoplasmic reticulum resident proteome: Secreted ER Calcium Modulated Protein (SERCaMP) assay (AID 1508628). Further: nearly all actives have a fitted effect of over 40% in size. Particulars: SERCaMP secreted luciferase ER calcium/proteostasis reporter; series mostly up to 76.3 µM. In outline:
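Reporter secretion upon ER calcium depletion (100 nM thapsigargin, 4 h, 37C) is measured as medium luminescence with coelenterazine, after 16 h compound pretreatment of SH-SY5Y-GLuc-SERCaMP cells; primary at three concentrations up to 38.3 uM, follow-up at 11 (up to 76.6 uM).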

The nature of assay [5]: Counterscreen qHTS for small molecule stabilizers of the endoplasmic reticulum resident proteome: GLuc-NoTag assay (AID 1508627). Further: potency means the concentration at half of the fitted maximal effect. Conditions: Gaussia luciferase NoTag secretion counterscreen, luminescence, thapsigargin 100 nM for final 4 h; series mostly up to 76.4 µM. In outline: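 Counterscreen line: SH-SY5Y-GLuc-NoTag. Seed, 5 h; compound, 19 h; thapsigargin 100 nM, 4 h; 37C/5% CO2. Readout: secreted GLuc luminescence, coelenterazine 0.07x final, no lysis.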
(In general: A counterscreen serves to expose hits that act by an unwanted route or on another target.)

Assay [6] is described as follows: Cell Viability qHTS for small molecule stabilizers of the endoplasmic reticulum resident proteome (AID 1508629).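 Further: potency means the concentration at half of the fitted maximal effect; compound exposure about 46 h in total before the viability read.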 Conditions: cell viability counter-screen, 100 nM thapsigargin for final 4 h.

Structures are written as SMILES. Results filed as inconclusive are left out. The source made the active and inactive calls. The call rests on the fitted dose curve; in most records, active means well fitted curve in the direction sought with a large enough effect; inconclusive means small, poorly fitted or top-dose-only effect, or another doubt; inactive means no such curve, though single readings can be large; an effect the other way counts as inactive or inconclusive.

Calcium and integrin-binding protein 1 (Homo sapiens), sequence (Q99828 whole entry, looked up): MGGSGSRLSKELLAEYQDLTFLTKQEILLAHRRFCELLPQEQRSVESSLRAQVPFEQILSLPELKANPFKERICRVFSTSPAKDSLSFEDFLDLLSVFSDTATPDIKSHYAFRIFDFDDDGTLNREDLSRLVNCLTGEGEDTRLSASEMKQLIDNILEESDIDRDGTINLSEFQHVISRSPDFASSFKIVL

For the compound `O=C(/C=C/c1ccccc1)NCCO`, the Potency entry in assay [1], in assay [2] and in assay [3] was “inactive” throughout.

Turning to `CNC(=O)c1c(I)c(NC(=O)CCCCC(=O)Nc2c(I)c(C(=O)O)c(I)c(C(=O)NC)c2I)c(I)c(C(=O)O)c1I`, the Potency entry in assay [1], in assay [2] and in assay [3] was “inactive” each time.

On to `CNCC[C@H](Oc1ccc(C(F)(F)F)cc1)c1ccccc1`, for which the Potency result in assay [1], in assay [4] and in assay [3] was “inactive” in each case.

With `Cc1cc(O)c2ccccc2c1O`, the Potency entry in assay [1], in assay [2] and in assay [3] was “inactive” in each case.

For `O=C(O)Cc1ccc(-c2ccccc2)cc1`, the Potency entry in assay [1], in assay [2] and in assay [3] was “inactive” throughout.

Turning to `C/C(=N\O)c1ccc(OCC(=O)N2CCCCC2)cc1`, the Potency entry in assay [1], in assay [2] and in assay [3] was “inactive” throughout.

For `CCCCCCOc1ccccc1C(N)=O`, the Potency result in assay [1], in assay [2] and in assay [3] was “inactive” in each case.

With `C#CC1(O)CC[C@H]2[C@@H]3CCC4=CCCC[C@@H]4[C@H]3CC[C@@]21C` (stereo not given in full), the Potency entry in assay [1], in assay [2] and in assay [3] was “inactive” each time.

With `CCCCCCCC/C=C/C(=O)O`, the Potency entry in assay [1], in assay [2] and in assay [3] was “inactive” in each case.

On to `Cc1nc2ccccc2n1Cc1ccc(Cl)cc1`, for which the Potency result in assay [1], in assay [2] and in assay [3] was “inactive” throughout.

`N=C1N=C(N)c2cc3ccccc3cc21`: the Potency entry in assay [1] and in assay [2] was “inactive” throughout. Further, the Potency in assay [5] is 89.1 µM (active); in assay [6], 39.8 µM (active).

Turning to `Cc1[nH]cnc1CN1CCc2c(c3ccccc3n2C)C1=O`, the Potency entry in assay [1], in assay [2] and in assay [3] was “inactive” each time.

As for `COc1ccnc2c1CCCCC2S(=O)c1nc2ccccc2[nH]1` (stereo not given), the Potency result in assay [1] and in assay [3] was “inactive” throughout.

For the compound `CC(C)(C)c1nnc(NS(=O)(=O)c2ccc(N)cc2)s1`, the Potency entry in assay [1], in assay [2] and in assay [3] was “inactive” throughout.

As to `C[N+]1(C)[C@@H]2CC(OC(=O)[C@H](CO)c3ccccc3)C[C@H]1[C@@H]1O[C@@H]12` (stereo not given in full), the Potency result in assay [1], in assay [2] and in assay [3] was “inactive” throughout.
